# Assay results reported in PubChem BioAssay.
# The source made the active and inactive calls.
# Assays:
# [1] = tested on: Plasmodium falciparum Sir2 (PF13_0152, Sir2A); assay: Plasmodium falciparum Sir2A binding compounds – biochemical, small-molecule microarray, 635 nm fluorescence, primary screen (AID 1098); details: fluorescence 635 nm, higher = more signal;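 also: score merges spot fluorescence intensity with its signal-to-noise ratio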
# [2] = probe aDKK1 binding to arrayed compounds – biochemical, biotinylated probe, 635/667 nm fluorescence, primary screen (AID 1099); details: small-molecule microarray, higher = more signal;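 also: score merges 667nm spot fluorescence with signal to noise across triplicate slides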
# [3] = probe aCHRDL2 binding to arrayed compounds – biochemical, biotinylated probe, 635/667 nm fluorescence, primary screen (AID 1100); details: small-molecule microarray, higher = more signal
# [4] = change in splice reporter luminescence, either direction, cell-based, HEK293, spliceosome inhibition project, primary screen (AID 1101); details: HEK293 splicing luciferase reporter, 24 h, higher = more signal, called active from +8 up or from −8 down;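 also: HEK293 cells carrying a splicing-competent luciferase reporter gene; test concentration not given here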
# [5] = biological target: Fibroblast growth factor 10 (Homo sapiens) (UniProt O15520); assay: compounds binding fibroblast growth factor 10 – biochemical, small-molecule microarray, 635 nm fluorescence, primary screen (AID 1102); details: FGF10 binding, fluorescence 635 nm, higher = more signal
# [6] = tested on: glycogen synthase kinase-3 (GSK3A per assay name; protocol says GSK3B); assay: compounds binding glycogen synthase kinase-3 – biochemical, small-molecule microarray, 635 nm fluorescence, GSK3A, primary screen (AID 1103); details: fluorescence 635 nm, higher = more signal; also: the record names both GSK3A and GSK3B
# [7] = biological target: Epidermal growth factor receptor (Homo sapiens) (UniProt P00533); assay: compounds binding epidermal growth factor receptor – biochemical, small-molecule microarray, 635 nm fluorescence, primary screen (AID 1104); details: EGFR binding, higher = more signal;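 also: score merges 667 nm emission intensity with spot signal to noise over triplicate slides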
# [8] = biological target: Follistatin-related protein 3 (Homo sapiens) (UniProt O95633); assay: compounds binding follistatin-related protein 3 – biochemical, small-molecule microarray, 635 nm fluorescence, primary screen (AID 1105); details: FSTL3 binding, higher = more signal;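 also: score merges emission near 667 nm and signal to noise per printed spot across three slides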
# [9] = biological target: Dickkopf-related protein 1 (Homo sapiens) (UniProt O94907); assay: small molecules binding DKK1 protein – biochemical, small-molecule microarray, 635 nm fluorescence scan, primary screen (AID 1106); details: higher = more signal;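 also: score merges emission near 667 nm with signal to noise over three replicate slides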
# [10] = tested on: Inhibin beta A chain (activin A); assay: small molecules binding activin A – biochemical, small-molecule microarray, 635 nm fluorescence scan, primary screen (AID 1107); details: INHBA, higher = more signal;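 also: mouse activin A protein probed at 4.33 µg/mL on printed slides; score merges bound-protein fluorescence near 667 nm with spot signal-to-noise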
# [11] = tested on: Human papillomavirus type 1a protein E7 (residues 44-93); assay: small molecules binding HPV E7 44-93 – biochemical, small-molecule microarray, residues 44-93, 635 nm fluorescence, primary screen (AID 1108); details: fluorescence 635 nm, higher = more signal;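 also: E7 fragment applied at 1 µg/mL in TBST for 1 h at 4 C; score combines spot fluorescence with its signal to noise ratio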
# [12] = hepatitis C replication reporter changes, two-sided – Huh7 cells, luciferase reporter, HCV replication inhibitor project, primary screen (AID 1109); details: Huh7 HCV replicon luciferase reporter, 48 h; higher = more signal;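 also: huh7 hepatoma cells harbouring a luciferase neomycin HCV replicon reporter; luciferase luminescence as measure of HCV replicon replication; test concentration not given here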
# [13] = biological target: Left-right determination factor 2 (Homo sapiens) (UniProt O00292); assay: small molecules binding LEFTY2 protein – biochemical, small-molecule microarray, 635 nm fluorescence scan, primary screen (AID 1110); details: higher = more signal
# [14] = biological target: Calmodulin-1 (Homo sapiens) (UniProt P0DP23); assay: small molecules binding calmodulin-1 with EGTA – biochemical, small-molecule microarray, Cy5-labelled CALM1, profiling panel (AID 1111); details: Cy5-CALM1 binding fluorescence, higher = more signal;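 also: labelled calmodulin applied in Tris saline Tween buffer holding calcium plus EGTA and DTT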
# [15] = biological target: Calmodulin-1 (Homo sapiens) (UniProt P0DP23); assay: small molecules binding Ca-loaded calmodulin-1 – biochemical, small-molecule microarray, Cy5-labelled CALM1, plus calcium, artefact control for SMM control-protein annotation, profiling panel (AID 1112); details: Cy5-CALM1 binding fluorescence, higher = more signal;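 also: score merges spot fluorescence with signal to noise from triplicate slides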
# [16] = probe aWnt5a binding to arrayed compounds – biochemical, biotinylated probe, 635/667 nm fluorescence, primary screen (AID 1113); details: small-molecule microarray, higher = more signal;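 also: score merges 667 nm fluorescence intensity with signal-to-noise per printed feature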
# [17] = probe aShh binding to arrayed compounds – biochemical, biotinylated probe, 635/667 nm fluorescence, primary screen (AID 1114); details: small-molecule microarray, higher = more signal;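 also: probe is biotin-labelled aShh protein from a stem cell growth factor screen; measures binding of labelled protein to compounds printed on the slide; score merges feature fluorescence at 667 nm with signal-to-noise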
# [18] = probe aNog binding to arrayed compounds – biochemical, biotinylated probe, 635/667 nm fluorescence, primary screen (AID 1115); details: small-molecule microarray, higher = more signal;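 also: probe is biotinylated aNog protein used at 0.15 µg/mL for 1 h at 4 C; z-score combines 667 nm fluorescence of each spot with its signal to noise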
# [19] = biological target: Torsin-1A-interacting protein 1 (Homo sapiens) (UniProt Q5JTV8); assay: compound microarray binding of lysate hLAP1 – cell lysate, small-molecule microarray, COS7 lysate, 635/667 nm fluorescence, primary screen (AID 1116); details: 635 nm fluorescence, higher = more signal
# [20] = biological target: Alpha-bungarotoxin (Bungarus multicinctus) (UniProt P60615); assay: compounds binding labelled alpha-BTX control protein – biochemical, small-molecule microarray, Alexa647 label, 635/667 nm fluorescence, artefact control for SMM control protein annotation, profiling panel (AID 1117); details: alpha-BTX-A647 binding fluorescence, higher = more signal
# Alpha-bungarotoxin (Bungarus multicinctus), sequence (P60615 whole entry, looked up): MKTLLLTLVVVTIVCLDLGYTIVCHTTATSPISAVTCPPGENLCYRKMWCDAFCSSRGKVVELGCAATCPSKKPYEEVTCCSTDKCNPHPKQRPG
# Left-right determination factor 2 (Homo sapiens), sequence (O00292 whole entry, looked up): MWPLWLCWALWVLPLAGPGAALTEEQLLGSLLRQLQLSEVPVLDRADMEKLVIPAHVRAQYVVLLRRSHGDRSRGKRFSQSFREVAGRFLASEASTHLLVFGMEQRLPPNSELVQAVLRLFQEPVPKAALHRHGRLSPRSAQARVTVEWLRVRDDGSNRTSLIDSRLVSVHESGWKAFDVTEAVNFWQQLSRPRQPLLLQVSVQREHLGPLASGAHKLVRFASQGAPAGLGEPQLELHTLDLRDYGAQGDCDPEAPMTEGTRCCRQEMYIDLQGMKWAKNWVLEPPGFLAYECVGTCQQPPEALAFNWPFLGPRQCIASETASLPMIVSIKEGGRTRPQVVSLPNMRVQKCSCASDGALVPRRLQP
# Dickkopf-related protein 1 (Homo sapiens), sequence (O94907 whole entry, looked up): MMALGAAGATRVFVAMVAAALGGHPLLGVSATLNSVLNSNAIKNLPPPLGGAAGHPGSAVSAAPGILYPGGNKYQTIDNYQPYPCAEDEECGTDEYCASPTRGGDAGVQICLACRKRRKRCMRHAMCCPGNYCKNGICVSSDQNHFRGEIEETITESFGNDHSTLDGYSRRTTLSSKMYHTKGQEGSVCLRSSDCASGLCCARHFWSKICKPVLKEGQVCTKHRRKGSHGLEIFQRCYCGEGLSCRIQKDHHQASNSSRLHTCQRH
# Torsin-1A-interacting protein 1 (Homo sapiens), sequence (Q5JTV8 whole entry, looked up): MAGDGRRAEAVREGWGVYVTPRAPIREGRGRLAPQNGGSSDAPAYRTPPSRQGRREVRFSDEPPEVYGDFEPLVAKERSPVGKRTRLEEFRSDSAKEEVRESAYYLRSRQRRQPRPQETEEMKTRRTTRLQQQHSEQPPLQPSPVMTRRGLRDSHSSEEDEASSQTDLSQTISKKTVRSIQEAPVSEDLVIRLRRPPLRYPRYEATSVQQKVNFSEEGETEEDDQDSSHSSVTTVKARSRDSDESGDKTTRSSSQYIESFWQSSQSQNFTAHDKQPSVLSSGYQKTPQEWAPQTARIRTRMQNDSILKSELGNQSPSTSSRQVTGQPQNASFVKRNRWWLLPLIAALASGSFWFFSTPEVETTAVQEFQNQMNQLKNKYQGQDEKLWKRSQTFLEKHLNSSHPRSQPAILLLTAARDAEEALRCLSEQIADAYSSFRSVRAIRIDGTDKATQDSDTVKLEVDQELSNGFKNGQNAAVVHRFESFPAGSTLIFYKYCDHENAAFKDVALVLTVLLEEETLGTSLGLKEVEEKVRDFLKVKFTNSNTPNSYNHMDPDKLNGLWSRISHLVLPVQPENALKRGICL
# Fibroblast growth factor 10 (Homo sapiens), sequence (O15520 whole entry, looked up): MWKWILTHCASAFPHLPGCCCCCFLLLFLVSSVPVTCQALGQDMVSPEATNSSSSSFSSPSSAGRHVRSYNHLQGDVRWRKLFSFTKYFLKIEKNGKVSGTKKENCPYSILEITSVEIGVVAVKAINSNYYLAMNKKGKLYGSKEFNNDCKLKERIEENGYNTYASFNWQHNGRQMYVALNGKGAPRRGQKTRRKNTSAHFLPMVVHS
# Follistatin-related protein 3 (Homo sapiens), sequence (O95633 whole entry, looked up): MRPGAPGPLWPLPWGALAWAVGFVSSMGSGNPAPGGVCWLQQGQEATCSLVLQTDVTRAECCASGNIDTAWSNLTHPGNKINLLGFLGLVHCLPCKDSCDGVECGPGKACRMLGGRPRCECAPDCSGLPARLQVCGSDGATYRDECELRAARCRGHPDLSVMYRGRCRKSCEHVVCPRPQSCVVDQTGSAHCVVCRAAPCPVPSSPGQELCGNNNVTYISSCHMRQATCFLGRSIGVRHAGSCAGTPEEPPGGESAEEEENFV
# Epidermal growth factor receptor (Homo sapiens), sequence (P00533 whole entry, looked up): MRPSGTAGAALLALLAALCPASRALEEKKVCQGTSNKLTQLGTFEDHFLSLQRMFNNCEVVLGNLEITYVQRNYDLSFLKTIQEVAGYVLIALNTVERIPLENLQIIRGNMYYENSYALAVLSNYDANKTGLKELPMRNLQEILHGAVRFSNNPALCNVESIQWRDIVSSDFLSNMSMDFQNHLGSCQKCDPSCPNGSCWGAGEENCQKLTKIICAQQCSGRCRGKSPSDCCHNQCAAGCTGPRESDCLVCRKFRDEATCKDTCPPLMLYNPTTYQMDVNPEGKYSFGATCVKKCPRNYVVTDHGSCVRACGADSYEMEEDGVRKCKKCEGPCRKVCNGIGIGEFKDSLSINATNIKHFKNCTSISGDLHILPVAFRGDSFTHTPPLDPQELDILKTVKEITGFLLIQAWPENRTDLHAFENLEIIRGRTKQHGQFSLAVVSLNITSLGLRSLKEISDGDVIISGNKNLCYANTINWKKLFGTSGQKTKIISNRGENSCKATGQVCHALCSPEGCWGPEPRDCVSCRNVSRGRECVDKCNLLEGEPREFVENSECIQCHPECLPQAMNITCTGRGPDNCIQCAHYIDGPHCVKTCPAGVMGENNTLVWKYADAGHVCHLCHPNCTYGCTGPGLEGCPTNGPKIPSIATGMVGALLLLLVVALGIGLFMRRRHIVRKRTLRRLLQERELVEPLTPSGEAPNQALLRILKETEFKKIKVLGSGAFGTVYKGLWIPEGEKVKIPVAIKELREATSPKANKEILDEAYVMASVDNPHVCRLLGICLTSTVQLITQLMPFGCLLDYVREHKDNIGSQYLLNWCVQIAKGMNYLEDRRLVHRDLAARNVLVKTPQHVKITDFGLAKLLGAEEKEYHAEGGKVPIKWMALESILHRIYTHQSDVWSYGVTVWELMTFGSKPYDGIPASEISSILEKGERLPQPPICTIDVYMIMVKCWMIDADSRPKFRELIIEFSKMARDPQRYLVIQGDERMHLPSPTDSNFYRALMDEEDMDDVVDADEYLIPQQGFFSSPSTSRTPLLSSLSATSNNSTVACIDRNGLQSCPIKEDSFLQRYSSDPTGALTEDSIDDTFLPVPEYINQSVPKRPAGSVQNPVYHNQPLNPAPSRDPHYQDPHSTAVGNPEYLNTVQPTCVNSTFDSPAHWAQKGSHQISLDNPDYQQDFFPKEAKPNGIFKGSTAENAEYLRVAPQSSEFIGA
SMILES,composite z-score [1],composite z-score [2],composite z-score [3],z-score [4],composite z-score [5],composite z-score [6],composite z-score [7],composite z-score [8],composite z-score [9],composite z-score [10],composite z-score [11],z-score [12],composite z-score [13],composite z-score [14],composite z-score [15],composite z-score [16],composite z-score [17],composite z-score [18],composite z-score [19],composite z-score [20]
NCCCCCNC(=O)[C@@H]1C[C@@H]2C(=O)N[C@@H](CCCCN)C(=O)N2[C@@H]1c1cccc(OCCO)c1,0.858,1.24,0.826,-0.107 (inactive),0.699,0.642,-0.0511,1.44,0.969,0.428,0.309,0.731,0.599,-0.804,-0.262,0.0921,0.241,0.628,1.97,-0.066
CN1C2C=C(CCCO)C(C3C(=O)N(C(N)=O)C(=O)C32)C1c1cccs1 (stereo not given),-0.254,1.3,0.492,0.359 (inactive),1.12,0.386,-0.259,-0.173,1.45,0.418,0.261,-0.364,0.362,-0.555,-0.328,0.535,-0.138,-0.0987,0.377,0.378
C=CC[C@@]12N=C(c3ccc(OCCCO)cc3)O[C@@H]1c1ccccc1N(CCS(=O)(=O)c1ccccc1)C2=O,1.22,-0.183,0.269,-2.49 (inactive),0.397,1.28,0.272,1.19,0.571,1.23,1.38,-0.925,0.526,1.69,0.727,-0.0303,0.147,-0.0569,0.676,0.448
C=C(CCCC)/C(=C/C[C@@H](OC(C)=O)c1ccc(CO)o1)c1cc(C(=O)OC)ccc1OC,0.416,-0.198,-0.549,1.32 (inactive),1.19,1.13,0.0789,1.4,0.543,0.207,1.45,-1.79,0.26,0.723,0.0443,-0.0758,-0.232,0.141,0.886,1.28
CCOC(=O)C[C@H]1[C@H](OC(=O)c2ccc(-c3ccccc3)cc2)[C@@H](NC(=O)c2ccc3ccccc3c2)c2cc(OCCCO)ccc2N1C(=O)c1ccc2ccccc2n1,0.33,-0.0069,0.221,-0.634 (inactive),0.577,0.439,0.098,0.458,0.426,0.31,1.18,-1.07,0.249,1.31,0.593,-0.0445,-0.112,-0.324,0.639,0.0804
C#CCNC(=O)[C@H](Cc1ccccc1)NC(=O)[C@@H](N=[N+]=[N-])C(C)C,0.435,-0.218,-0.503,0.177 (inactive),0.18,0.596,0.398,0.335,0.654,0.554,0.902,0.965,0.69,0.222,-0.217,-0.117,-0.262,0.221,0.455,0.96
O=C1c2ccccc2[C@](Cc2ccccc2I)(C(=O)NCCN2CCOCC2)[C@H](c2ccc(CO)cc2)N1Cc1ccccc1,1.21,1.05,0.345,-0.825 (inactive),0.712,1.04,0.167,1.04,0.352,0.59,1.41,-1.79,0.522,1.25,0.295,0.359,0.385,0.482,0.496,1.64
COc1ccc(C(O)C2C=CC3C(=O)N(c4ccccc4)C(=O)C3N2Nc2ccccc2)cc1OCc1ccccc1 (stereo not given),0.964,0.294,0.77,0.161 (inactive),1.21,1.29,-0.0831,1.29,-0.0662,0.726,1.48,-0.412,0.0977,0.552,0.734,0.165,0.123,1.26,0.618,1.4
[N-]=[N+]=Nc1ccccc1[C@H]1OC(c2ccc(OCCCO)cc2)=N[C@@]1(CCS(=O)(=O)c1ccccc1)C(=O)N1CCCCC1,1.37,1.27,1.27,-1.21 (inactive),0.354,0.797,0.0374,0.801,-0.44,1.38,1.44,-1.05,-0.149,1.48,0.956,-0.0165,0.184,0.0127,1.27,2.21
[N-]=[N+]=NCc1ccccc1[C@H]1OC(c2ccc(OCCCO)cc2)=N[C@@]1(CCS(=O)(=O)c1ccccc1)C(N)=O,1.37,0.605,1.07,-0.503 (inactive),1.5,1.1,-0.216,0.441,-0.0333,1.29,1.11,-0.281,0.264,0.145,0.257,-0.096,0.265,1.4,1.47,2.43
